The results in this text go back to the supplement of paper PMC3545927.

The list shows a part of the results. No count for the full screen is at hand.

The assay concerns the target furin, P09958. In words: furin cleavage Z-score vs untreated control; higher = more cleavage, active = 3.5 or more, inactive = 1 or less, 8 variable residues between constant flanks. The protocol: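 Multiplexed peptide-cDNA fusion cleavage assay. 8-mer variable peptides flanked by constant Cys-Ala (N-term) and Ala-Gly-Asn-Ala-Ser-Ala-Ser-Ala (C-term) and conjugated to a cDNA oligonucleotide were bead-immobilised via the N-terminus. They were treated with purified furin at a 1:10 enzyme:substrate ratio in 50 mM HEPES pH 7.5, 1 mM CaCl2, 100 mM NaCl for 7.5, 15 or 30 min. Released cDNA was counted by next-generation sequencing, and log counts versus no-furin controls were lowess-adjusted and converted to robust Z-scores.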

Sequence of furin, P09958 (P09958 whole entry, the tested form may be a part): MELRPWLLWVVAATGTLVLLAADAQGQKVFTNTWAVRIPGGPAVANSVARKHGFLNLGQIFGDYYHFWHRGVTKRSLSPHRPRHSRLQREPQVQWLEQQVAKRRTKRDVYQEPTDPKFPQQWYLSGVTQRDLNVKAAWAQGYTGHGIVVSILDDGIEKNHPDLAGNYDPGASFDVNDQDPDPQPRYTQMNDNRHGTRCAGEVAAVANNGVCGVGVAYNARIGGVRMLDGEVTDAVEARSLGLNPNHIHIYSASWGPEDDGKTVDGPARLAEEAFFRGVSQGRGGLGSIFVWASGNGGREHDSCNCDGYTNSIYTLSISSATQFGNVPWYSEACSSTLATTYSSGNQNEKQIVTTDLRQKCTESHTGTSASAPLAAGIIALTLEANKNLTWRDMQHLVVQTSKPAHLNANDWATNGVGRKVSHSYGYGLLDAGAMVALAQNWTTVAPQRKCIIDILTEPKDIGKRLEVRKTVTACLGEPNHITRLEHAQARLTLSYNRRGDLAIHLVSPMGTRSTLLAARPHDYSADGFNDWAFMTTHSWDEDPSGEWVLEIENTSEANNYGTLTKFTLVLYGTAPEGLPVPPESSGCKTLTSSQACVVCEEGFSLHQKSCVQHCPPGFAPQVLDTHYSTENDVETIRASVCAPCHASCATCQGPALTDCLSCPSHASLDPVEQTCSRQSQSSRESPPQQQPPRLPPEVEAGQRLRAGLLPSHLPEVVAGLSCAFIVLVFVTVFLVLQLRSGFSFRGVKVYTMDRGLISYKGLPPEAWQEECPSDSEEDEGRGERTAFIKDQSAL

Consider CATTPISGSWAGNASASA [HC45], for which the “furin cleavage Z-score” value (7.5 min) was -0.899 (inactive), the “furin cleavage Z-score” value (15 min) is -0.739 (inactive) and the “furin cleavage Z-score” value (30 min) is -0.823 (inactive).
Taken in the same sequence, the figures for CASLPCSAHLAGNASASA [HC2485] were -0.663 (inactive), 0.376 (inactive) and 0.512 (inactive).
Taken in the same sequence, the figures for CAMRECSQHLAGNASASA [HC1693] were -1.86 (inactive), 1.41 and 0.442 (inactive).
Take CASLEVVTSTAGNASASA [HC2277]: the “furin cleavage Z-score” value is, setting by setting: (7.5 min) -0.584 (inactive); (15 min) -0.0293 (inactive); (30 min) 0.688 (inactive).
As to CAYIPRILGPAGNASASA [FS-1875], the “furin cleavage Z-score” value is, setting by setting: (7.5 min) -0.849 (inactive); (15 min) -0.994 (inactive); (30 min) -2.27 (inactive).
Taken in the same sequence, the figures for CAEVVTSTSVAGNASASA [HC2237] were 0.559 (inactive), -1.07 (inactive) and -1.09 (inactive).
Taken in the same sequence, the figures for CARYIRSERSAGNASASA [FS-1611] were 6.49 (active), 8.32 (active) and 8.42 (active).
Taken in the same sequence, the figures for CATRKTSERSAGNASASA [HC185] were 0.0798 (inactive), 1.75 and 1.32.
With CATTLCSGSWAGNASASA [HC1865], the “furin cleavage Z-score” value reads like this: (7.5 min) -0.162 (inactive); (15 min) -0.533 (inactive); (30 min) 0.486 (inactive).
Take CATTPCFGSWAGNASASA [HC66]: the “furin cleavage Z-score” value is 0.204 (inactive) (7.5 min), 0.119 (inactive) (15 min) and -0.471 (inactive) (30 min).
As to CARPFRQVLAAGNASASA [FS-2738], the “furin cleavage Z-score” value runs as follows: (7.5 min) -0.792 (inactive); (15 min) 0.095 (inactive); (30 min) -0.451 (inactive).
Taken in the same sequence, the figures for CARKRRAPLAAGNASASA [FS-2698] were 6.06 (active), 7.82 (active) and 7.26 (active).
Taken in the same sequence, the figures for CARKRRRQHGAGNASASA [FS-2974] were -0.939 (inactive), -0.0293 (inactive) and 0.389 (inactive).
For the sequence CARKRRKGKAAGNASASA [FS-2973], the “furin cleavage Z-score” value by setting is: (7.5 min) -1.27 (inactive); (15 min) 1.85; (30 min) 0.732 (inactive).
Taken in the same sequence, the figures for CARKRRAPHGAGNASASA [FS-2493] were 4.63 (active), 5.64 (active) and 5.6 (active).
As to CALSTTGEIPAGNASASA [HC844], the “furin cleavage Z-score” value is 0.383 (inactive) (7.5 min), -0.16 (inactive) (15 min) and 0.771 (inactive) (30 min).
Taken in the same sequence, the figures for CARSCRILHKAGNASASA [FS-2457] were 0.718 (inactive), 0.25 (inactive) and 0.502 (inactive).
As for CARRKRLRHRAGNASASA [FS-3054], the “furin cleavage Z-score” value is -0.105 (inactive) (7.5 min), -0.397 (inactive) (15 min) and -1.97 (inactive) (30 min).
Taken in the same sequence, the figures for CARRKRKSQRAGNASASA [FS-2402] were 1.07, 2.8 and 3.58 (active).
Taken in the same sequence, the figures for CARRKRFPGKAGNASASA [FS-1918] were 0.56 (inactive), 2.63 and 3.28.
Taken in the same sequence, the figures for CARRKRRQTGAGNASASA [FS-2516] were 8.82 (active), 9.35 (active) and 7.88 (active).
Take CARRKRRHHKAGNASASA [FS-1969]: the “furin cleavage Z-score” value was 1.16 (7.5 min), 4.53 (active) (15 min) and 5.66 (active) (30 min).
Taken in the same sequence, the figures for CARRKRAGGGAGNASASA [FS-2067] were 4.24 (active), 4.92 (active) and 5.33 (active).
As for CARRKRIVGGAGNASASA [FS-2228], the “furin cleavage Z-score” value runs as follows: (7.5 min) 0.169 (inactive); (15 min) 1.22; (30 min) 2.08.
Taken in the same sequence, the figures for CAHLEVVTSTAGNASASA [HC2275] were -0.0236 (inactive), -0.0472 (inactive) and -0.103 (inactive).
For the sequence CAVTPCSAHLAGNASASA [HC2470], the “furin cleavage Z-score” value is, setting by setting: (7.5 min) -2.91 (inactive); (15 min) -0.94 (inactive); (30 min) -1.39 (inactive).
Taken in the same sequence, the figures for CATSLTGRDKAGNASASA [HC683] were 0.711 (inactive), 0.726 (inactive) and 0.633 (inactive).
